Experimental data from PubChem BioAssay AID1159580 (chemical genetic matrix, 2015).
The campaign covered roughly 5,500 compounds. About 2,000 (36%) were called active. Roughly 18% stayed inconclusive and do not appear here. Cut-off read from the data, not from the text of the source: active = normalized growth mostly below about 0.91 (no sharp cut-off); inconclusive = no clear call, values can overlap the other calls; inactive = mostly above about 0.92. This is one part of the list.

Experiment: chemical genetic growth profiling, strain panel (AID 1159580);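 note: tested at 20 µM; growth read once vehicle control cultures reached saturation at 30 °C; 1 = growth at the plate median or of vehicle wells; lower values mean less growth of the strain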
Conditions: growth OD

Measured: normalized growth

Cc1ccc(S(=O)(=O)NC(=O)NN2CC3CCCC3C2)cc1 (stereo not drawn)
inactive: S. cerevisiae deletion strains, locus YJR043C, strain POL32, active compounds read low 0.991 | S. cerevisiae deletion strains, locus YJR066W, strain TOR1, active compounds read low 0.904 | S. cerevisiae deletion strains, locus YKL009W, strain mrt4, active compounds read low 1.02 | S. cerevisiae deletion strains, locus YKL068W, active compounds read low 1.01 | S. cerevisiae deletion strains, locus YKL085W, strain MDH1 (second series), active compounds read low 1.04 | S. cerevisiae deletion strains, locus YKL085W, strain MDH1, active compounds read low 1.04 | S. cerevisiae deletion strains, locus YKL160W, strain elf1, active compounds read low 0.98 | S. cerevisiae deletion strains, locus YKL190W, strain CNB1, active compounds read low 1.01 | S. cerevisiae deletion strains, locus YKR001C, strain vps1, active compounds read low 1.01 | S. cerevisiae deletion strains, locus YKR026C, strain gcn3, active compounds read low 0.978 | S. cerevisiae deletion strains, locus YKR091W, strain srl3, active compounds read low 0.974 | S. cerevisiae deletion strains, locus YLL001W, strain dnm1, active compounds read low 0.953 | S. cerevisiae deletion strains, locus YLL026W, active compounds read low 0.974 | S. cerevisiae deletion strains, locus YLL041C, strain sdh2, active compounds read low 0.982 | S. cerevisiae deletion strains, locus YLR027C, strain aat2, active compounds read low 0.976 | S. cerevisiae deletion strains, locus YLR039C, strain RIC1, active compounds read low 0.943 | S. cerevisiae deletion strains, locus YLR058C, strain SHM2, active compounds read low 1.01 | S. cerevisiae deletion strains, locus YLR102C, strain apc9, active compounds read low 1.01 | S. cerevisiae deletion strains, locus YLR113W, strain HOG1, active compounds read low 0.974 | S. cerevisiae deletion strains, locus YLR221C, strain rsa3, active compounds read low 0.976 | S. cerevisiae deletion strains, locus YLR258W, strain gsy2, active compounds read low 0.99 | S. cerevisiae deletion strains, locus YLR262C, strain YPT6 (second series), active compounds read low 0.927 | S. cerevisiae deletion strains, locus YLR262C, strain YPT6, active compounds read low 0.967 | S. cerevisiae deletion strains, locus YLR268W, strain sec22, active compounds read low 0.999 | S. cerevisiae deletion strains, locus YLR320W, strain mms22, active compounds read low 0.983 | S. cerevisiae deletion strains, locus YLR330W, strain CHS5, active compounds read low 1 | S. cerevisiae deletion strains, locus YLR342W, strain FKS1 (second series), active compounds read low 0.992 | S. cerevisiae deletion strains, locus YLR342W, strain FKS1, active compounds read low 0.996 | S. cerevisiae deletion strains, locus YLR357W, strain rsc2, active compounds read low 0.989 | S. cerevisiae deletion strains, locus YLR370C, strain arc18, active compounds read low 0.953 | S. cerevisiae deletion strains, locus YLR371W, strain rom2, active compounds read low 1.01 | S. cerevisiae deletion strains, locus YLR384C, strain iki3, active compounds read low 0.993 | S. cerevisiae deletion strains, locus YLR418C, strain cdc73, active compounds read low 1.02 | S. cerevisiae deletion strains, locus YML016C, strain PPZ1, active compounds read low 0.996 | S. cerevisiae deletion strains, locus YML032C, strain rad52, active compounds read low 1.01 | S. cerevisiae deletion strains, locus YML120C, strain ndi1, active compounds read low 1.01 | S. cerevisiae deletion strains, locus YML124C, strain tub3, active compounds read low 1.01 | S. cerevisiae deletion strains, locus YMR058W, strain fet3, active compounds read low 0.958 | S. cerevisiae deletion strains, locus YMR078C, strain ctf18, active compounds read low 1.02 | S. cerevisiae deletion strains, locus YMR125W, strain sto1, active compounds read low 0.966 | S. cerevisiae deletion strains, locus YMR129W, active compounds read low 0.97 | S. cerevisiae deletion strains, locus YMR205C, strain PFK2, active compounds read low 0.991 | S. cerevisiae deletion strains, locus YMR223W, strain ubp8, active compounds read low 1.03 | S. cerevisiae deletion strains, locus YMR231W, strain pep5, active compounds read low 0.989 | S. cerevisiae deletion strains, locus YMR263W, strain SAP30, active compounds read low 1.02 | S. cerevisiae deletion strains, locus YMR307W, strain GAS1, active compounds read low 1.04 | S. cerevisiae deletion strains, locus YNL067W, strain RPL9B, active compounds read low 1.03 | S. cerevisiae deletion strains, locus YNL071W, strain lat1, active compounds read low 0.974 | S. cerevisiae deletion strains, locus YNL153C, strain GIM3, active compounds read low 1 | S. cerevisiae deletion strains, locus YNL183C, strain NPR1, active compounds read low 0.92 | S. cerevisiae deletion strains, locus YNL209W, strain ssb2, active compounds read low 0.977 | S. cerevisiae deletion strains, locus YNL233W, strain BNI4, active compounds read low 1.01 | S. cerevisiae deletion strains, locus YNL248C, strain rpa49, active compounds read low 0.982 | S. cerevisiae deletion strains, locus YNL250W, strain rad50, active compounds read low 1.03 | S. cerevisiae deletion strains, locus YNL271C, strain bni1, active compounds read low 1.01 | S. cerevisiae deletion strains, locus YNL298W, strain CLA4, active compounds read low 1.04 | S. cerevisiae deletion strains, locus YNL307C, strain MCK1, active compounds read low 1.02 | S. cerevisiae deletion strains, locus YNL322C, strain KRE1 (second series), active compounds read low 0.978 | S. cerevisiae deletion strains, locus YNR049C, strain mso1, active compounds read low 0.961 | S. cerevisiae deletion strains, locus YNR052C, strain pop2, active compounds read low 1.01 | S. cerevisiae deletion strains, locus YOL012C, strain htz1 0.86 | S. cerevisiae deletion strains, locus YOL147C, strain pex11, active compounds read low 1.02 | S. cerevisiae deletion strains, locus YOR001W, strain rrp6, active compounds read low 0.99 | S. cerevisiae deletion strains, locus YOR061W, strain CKA2, active compounds read low 0.996 | S. cerevisiae deletion strains, locus YOR069W, strain VPS5, active compounds read low 1.01 | S. cerevisiae deletion strains, locus YOR070C, strain gyp1, active compounds read low 0.985 | S. cerevisiae deletion strains, locus YOR080W, strain dia2, active compounds read low 0.97 | S. cerevisiae deletion strains, locus YOR083W, strain WHI5, active compounds read low 0.982 | S. cerevisiae deletion strains, locus YOR106W, strain vam3, active compounds read low 0.968 | S. cerevisiae deletion strains, locus YOR136W, strain idh2, active compounds read low 1.01 | S. cerevisiae deletion strains, locus YOR144C, strain elg1, active compounds read low 1.01 | S. cerevisiae deletion strains, locus YOR184W, strain ser1, active compounds read low 1 | S. cerevisiae deletion strains, locus YOR231W, strain MKK1, active compounds read low 0.971 | S. cerevisiae deletion strains, locus YOR265W, strain rbl2, active compounds read low 0.967 | S. cerevisiae deletion strains, locus YOR270C, strain vph1, active compounds read low 1.03 | S. cerevisiae deletion strains, locus YOR290C, strain snf2, active compounds read low 0.939 | S. cerevisiae deletion strains, locus YOR316C, strain cot1, active compounds read low 1.01 | S. cerevisiae deletion strains, locus YPL051W, strain arl3, active compounds read low 0.959 | S. cerevisiae deletion strains, locus YPL078C, strain atp4, active compounds read low 0.978 | S. cerevisiae deletion strains, locus YPL106C, strain sse1, active compounds read low 1 | S. cerevisiae deletion strains, locus YPL240C, strain hsp82, active compounds read low 0.985 | S. cerevisiae deletion strains, locus YPL256C, strain CLN2, active compounds read low 0.965 | S. cerevisiae deletion strains, locus YPR119W, strain clb2, active compounds read low 1.01 | S. cerevisiae deletion strains, locus YPR141C, strain kar3, active compounds read low 1.03 | S. cerevisiae deletion strains, locus YPR163C, strain tif3, active compounds read low 1.02 | S. cerevisiae deletion strains, locus YPR167C, strain met16, active compounds read low 1.02 | S. cerevisiae deletion strains, strain wtn01, active compounds read low 1 | S. cerevisiae strains, strain wild type, active compounds read low 0.997
